In the library only some 2.2% were active in any assay of this set; here they are far more common.
NALP1 yeast inh: blocks the NALP1 inflammasome reconstituted in yeast; S. cerevisiae NALP1/ASC/caspase-1 growth, X-gal OD620, 72 h; inhibition, % at 10 µM; 0.61% of 280,000 active; in the data active = inhibition mostly above about 24%, no sharp cut-off; inactive = mostly below about 32%
ZTA DNA inh: ZTA (EBV) inhibition in EBNA-1 counter-screen; P03206; 0.15% of 320,000 active; inhibition, % at 11 µM; ZTA-DNA binding, fluorescence polarization; AID 2234; in the data active = inhibition above about 33%
NLRP3 yeast inh: NALP3 inhibition in yeast; Yeast reconstituted NLRP3/ASC/caspase-1, beta-gal luminescence, 24 h; inhibition, % at 10 µM; 0.39% of 330,000 active;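 active = inhibition of 50% or more; inactive = inhibition below 50%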;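 note: plate controls were induced DMSO wells for no effect and uninduced yeast grown without galactose for full effect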
dFosB act-1: enhances mouse delta FosB homodimer DNA binding; purified delta FosB, TAMRA-CDK5 oligo fluorescence polarization; percent of positive-control signal above neutral wells; activation, % at 25 µM; 0.99% of 340,000 active; P13346;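 active = mean activation above about 17%, with every replicate also reaching it, limit read from the data, passing the limit was not always enough; inconclusive = only one of the two conditions met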
Target sequence (P13346 whole entry, looked up): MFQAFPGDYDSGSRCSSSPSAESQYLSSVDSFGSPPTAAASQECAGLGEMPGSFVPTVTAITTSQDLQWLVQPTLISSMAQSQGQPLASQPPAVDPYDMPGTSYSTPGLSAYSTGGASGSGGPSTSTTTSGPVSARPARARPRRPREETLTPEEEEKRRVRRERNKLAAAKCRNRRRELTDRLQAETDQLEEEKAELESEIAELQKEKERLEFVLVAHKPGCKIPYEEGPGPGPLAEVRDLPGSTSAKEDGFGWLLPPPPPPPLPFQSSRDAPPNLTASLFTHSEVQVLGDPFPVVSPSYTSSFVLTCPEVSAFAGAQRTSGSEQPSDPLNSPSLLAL
PolyA inhibitor: blocks polyadenylation in yeast reporter cells. 0.02% of 300,000 active. activity score, % at 12 µM. AID 1875. S. cerevisiae SKY197-pL101 polyadenylation reporter, beta-gal luminescence; efflux-impaired pdr1/pdr3 knockout yeast; score 100 = 6 SD above DMSO;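 active = lowest replicate activity score at least 50, where 100 means six control SD above control mean; inconclusive = lowest score under 50 but half or more replicates reach 50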;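 note: yeast exposed to compound for 9 h at 30 °C; higher score means more reporter readthrough which indicates perturbed polyadenylation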
EBNA-1 inhibitor: blocks EBNA-1 binding to DNA; EBNA-1 DNA binding, fluorescence polarization; inhibition, % at 14.8 µM; 0.34% of 300,000 active; AID 1950; in the data active = inhibition above about 28%
NALP3 yeast conf: confirmation of NALP3 inhibitors in yeast; shares compounds with NLRP3 yeast inh; yeast expressing human NALP3, luminescence; inhibition, % at 10 µM; 81% of 1,300 active; AID 435006; in the data active = inhibition above about 48%
Casp1 ASC ctr: active in yeast caspase-1-ASC counter-screen for NALP3 inhibitors; AID 488784; 66% of 1,000 active; shares compounds with NLRP3 yeast inh; yeast expressing Caspase-1-ASC, luminescence counter screen; inhibition, % at 10 µM
NALP3 retest: yeast NALP3 inhibition, confirmed on retest | yeast expressing human NALP3, luminescence read-out | AID 488794 | 53% of 1,000 active | shares compounds with NLRP3 yeast inh | inhibition, % at 10 µM
dFosB act-2: activators of mouse delta FosB homodimer DNA binding; shares compounds with dFosB act-1; purified delta FosB, TAMRA-CDK5 oligo fluorescence polarization; normalised: neutral wells 0, positive control 100; activation, % at 24.9 µM; 2,400 tested, under 10 active; AID 588690;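 active = highest replicate activation at or above 34% and every replicate reaching that threshold; inconclusive = meets only one of the two criteria; inactive = meets neither criterion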;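 note: higher polarization means more probe DNA bound by delta FosB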
The depositor's hits bear a star; ? = inconclusive; . = not tested or not shown. Cut-off read from the data, not from the text of the source, unless noted: active = inhibition above about 50%; inactive = the rest.

SMILES	NALP1 yeast inh	ZTA DNA inh	NLRP3 yeast inh	dFosB act-1	PolyA inhibitor	EBNA-1 inhibitor	NALP3 yeast conf	others
Oc1ccc(O)c2c1C1(Cl)C(Cl)=C(Cl)C2(Cl)C1(Cl)Cl	.	.	.	-8	.	.	.
CC1c2ccccc2-n2nncc2CN1C (stereo unspecified)	.	.	.	2	.	.	.
Cc1cc(NC(=O)COC(=O)c2c(C)nn(Cc3ccccc3Cl)c2Cl)no1	11	-12	7	46*	1	0	.	dFosB act-2=-13
C[C@]12CCC(=O)C[C@H]1CC[C@@H]1[C@@H]2CC[C@]2(C)[C@@H](O)CC[C@@H]12	.	-9	59*	.	.	-3	73*
CC(=O)O[C@H]1C[C@@H]2CC[C@@H]3[C@H](CC[C@]4(C)C(=O)CC[C@@H]34)[C@@]2(C)C[C@@H]1OC(C)=O	.	4	24	-4	.	-4	.
CC(=O)[C@H]1CC[C@H]2[C@@H]3CC[C@H]4C[C@H](O)CC[C@]4(C)[C@H]3C(=O)C[C@]12C	29	12	23	-4	13	-13	.
CCN(C=C1CC2C3CC=C4CC(O)CCC4(C)C3CCC2(C)C1=O)CC (stereo unspecified)	.	.	.	-8	.	.	.
COc1ccc(N2C(=O)/C(=C/c3ccc(C)o3)C(=O)NC2=S)cc1	1	.	-1	-16	0	.	.
C[C@]1(O)CCC2C3CC[C@H]4C[C@@H](OC(=O)CNC(=O)CN)CC[C@]4(C)C3CC[C@@]21C (stereo partly specified)	.	.	56*	-25	.	.	71*
COC(=O)C1=C(c2ccc(Cl)c(C(F)(F)F)c2)C[C@@H]2CC[C@H]1N2C(=O)NC1CCCCC1	.	1	17	1	.	.	.
CCCCCn1c(=O)c(C(=O)Nc2ccccc2S(N)(=O)=O)c(O)c2ccccc21	-5	2	25	63*	1	0	.	dFosB act-2=?
CC1([N+](=O)[O-])COP(=O)(Nc2ccc(Cl)cc2)OC1 (stereo unspecified)	.	.	.	5	.	.	.
O=[N+]([O-])c1ccc(N2CCCC2)c2ncccc12	1	3	41	-1	-34	4	.
CN1/C(=C\C=Nc2ccccc2)C(C)(C)c2ccccc21	-11	7	15	26*	21	10	.	dFosB act-2=6
C[C@]12CC[C@H](O)C[C@H]1CC[C@@H]1[C@@H]2CC[C@]2(C)[C@@H](C3=CC(=O)OC3)CC[C@]12O	.	7	28	2	.	-11	.
O=C(/C=C/c1c[nH]c2ccccc12)c1c(O)n(CCc2ccccc2)c(=O)[nH]c1=O	11	3	-1	22*	-11	5	.	dFosB act-2=?
NC(=Nc1ccccc1)NN=Cc1c[nH]c2ccccc12	.	.	.	0	.	.	.
Oc1c(Br)cc(Br)cc1Br	.	-11	13	-3	.	.	.
O=C1/C(=C\c2ccc(Cl)cc2Cl)N2CCC1CC2	3	5	8	.	-29	-4	.
C[C@]12CCC(OC(=O)CCC(=O)O)CC1=CCC1C2CC[C@]2(C)C(=O)CCC12 (stereo partly specified)	19	4	59*	5	-3	-3	66*	Casp1 ASC ctr=57*;NALP3 retest=48
NC(N)=Nc1ccc2[nH]c3c(c2c1)C[C@@]1(O)[C@H]2Cc4ccc(O)c5c4[C@@]1(CCN2CC1CC1)C3O5 (stereo partly specified)	.	.	4	45*	.	.	.	dFosB act-2=5
C[C@]12CCC3[C@@H](CC[C@@H]4C[C@H](O)CC[C@]34C)[C@@H]1CCC2=O (stereo partly specified)	.	-4	67*	0	.	-5	61*	Casp1 ASC ctr=71*;NALP3 retest=61*
O=[N+]([O-])c1ccc(N2CCCC2)c(F)c1Br	23	3	52*	0	-24	7	60*	Casp1 ASC ctr=72*;NALP3 retest=62*
CC(=O)C1CCC2C3CCC4CC(O)CCC4(C)C3CCC12C (stereo unspecified)	.	-7	59*	4	-2	14	69*	Casp1 ASC ctr=60*;NALP3 retest=58*
C[C@@H]1CC2C3CC=C4C[C@@H](O)CC[C@]4(C)C3CC[C@]2(C)[C@H]1O (stereo partly specified)	.	.	57*	-6	.	.	40
O=C1NC(=O)C(=Cc2c(Cl)cccc2Cl)C(=O)N1	.	.	.	-1	.	.	.
C[N+]1=C(/C=C/Nc2ccccc2)C(C)(C)c2ccccc21	8	14	6	23*	-1	-5	.	dFosB act-2=?
CC12C(C(=O)O)C1(c1ccccc1)C2C(=O)O (stereo unspecified)	.	.	.	-2	.	.	.
COc1cc2c(cc1OC)CN(c1ccc([N+](=O)[O-])c(C(F)(F)F)c1)CC2	49	-25	50*	6	-11	-11	23

Assay outcomes as filed in PubChem BioAssay.
